This is an account of results in publication PMC5540273 (PLoS ONE, 2017).

Test systems include HCK; HIPK1; HIPK2; HIPK3; HIPK4; HPK1; HUNK; ICK; IGF1R; INSRR; INSR; IRAK1; IRAK3; IRAK4; ITK.
Common to all, as to conditions: concentration: 1 μM, replicates: in singlicate; n = 1
The subject of another test is T1, HASPIN.
T1 construct: gene GSG2

The next test relates to T2, IKK-alpha.
T2 construct: gene CHUK

In a further test the test system is T3, IKK-beta.
T3 construct: gene IKBKB

A further test relates to T4, IKK-epsilon.
T4 construct: gene IKBKE

The test system of test [1] is JAK1(JH1domain-catalytic).
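Note: KINOMEscan kinase panel screen.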

Take `COc1cc(Nc2nccc(-c3c(-c4cccc(NC(=O)c5c(F)cccc5F)c4)nn4ccccc34)n2)cc(OC)c1OC` [GSK323521]: the “%Inh” value in the test on HASPIN is 0%; with HCK, 0%; in the test on HIPK1, 12%; in the test with HIPK2 it was 0%; in the test on HIPK3, 16%; in the test with HIPK4, 14%. Also, the “%Inh” value with HPK1 came to 50%; with HUNK, 24%; with ICK, 0%; with IGF1R, 32%; in the test on IKK-alpha, 0%; with IKK-beta it was 25%. Moreover, the “%Inh” value in the test on IKK-epsilon is recorded as 65%; with INSRR it was 13%; with INSR, 13%; in the test with IRAK1 it was 10%; with IRAK3 it was 22%; in the test with IRAK4, 0%. Further, the “%Inh” value is on record as 13% in the test with ITK and 5% in [1].
Consider `Cc1ccc(C)c(NC(=O)NC2CCN(c3ccnc(Nc4ccc(F)cc4)n3)C2)c1` (stereo not shown) [GSK1379720], for which the “%Inh” value in the test with HASPIN amounted to 44%; with HCK, 0%; with HIPK1 it was 0%; in the test with HIPK2, 10%; with HIPK3, 0%; in the test on HIPK4, 0%. Further, the “%Inh” value in the test on HPK1 is 45%; in the test with HUNK, 0%; with ICK it was 0%; in the test with IGF1R, 25%; in the test on IKK-alpha it was 32%; in the test on IKK-beta it was 18%. Besides, the “%Inh” value in the test on IKK-epsilon is given as 3%; in the test on INSRR, 0%; with INSR, 0%; with IRAK1, 40%; in the test with IRAK3 it was 0%; in the test with IRAK4, 20%. The “%Inh” value in the test with ITK stood at 5%; in test [1] it was 12%.
For `c1ccc(Oc2ccc(Nc3ccnc4cc(-c5ccc(CNCCN6CCOCC6)o5)ccc34)cc2)nc1` [GW567145], the “%Inh” value in the test on HASPIN is 43%; in the test on HCK it was 76%; in the test on HIPK1, 0%; with HIPK2 it was 0%; in the test with HIPK3 it was 10%; in the test with HIPK4, 0%. In addition, the “%Inh” value in the test with HPK1 stood at 15%; in the test with HUNK, 12%; in the test with ICK, 0%; in the test with IGF1R, 0%; in the test on IKK-alpha, 28%; with IKK-beta, 0%. The “%Inh” value in the test on IKK-epsilon was 27%; in the test on INSRR, 0%; in the test with INSR it was 11%; with IRAK1, 20%; in the test on IRAK3, 0%; in the test on IRAK4, 0%. For the same compound, the entries for the “%Inh” value (in the test with ITK; in test [1]) were 0% and 5%, respectively.
As to `O=C(Nc1ccccc1F)NC1CCN(c2ccnc(Nc3ccc(F)cc3)n2)CC1` [GSK1379800], the “%Inh” value is given as 9% in the test with HASPIN; 0% in the test on HCK; 0% in the test on HIPK1; 0% in the test on HIPK2; 16% with HIPK3; 0% in the test with HIPK4. Moreover, the “%Inh” value came out at 34% with HPK1; 6% in the test on HUNK; 3% with ICK; 10% with IGF1R; 0% in the test with IKK-alpha; 0% in the test with IKK-beta. Also, the “%Inh” value worked out at 22% with IKK-epsilon; 0% with INSRR; 0% with INSR; 24% in the test on IRAK1; 21% in the test with IRAK3; 5% in the test on IRAK4. For the same compound, the “%Inh” value in the test with ITK worked out at 0%; in test [1], 20%.
Consider `O=C(Nc1cccc(-c2nn3ccccc3c2-c2ccnc(Nc3cccc(F)c3)n2)c1)c1c(F)ccc(F)c1Cl` [GSK357952], for which the “%Inh” value in the test with HASPIN is 0%; in the test with HCK, 99.1%; in the test with HIPK1, 0%; in the test with HIPK2 it was 13%; in the test on HIPK3, 1%; in the test on HIPK4, 51%. The “%Inh” value is given as 13% in the test on HPK1; 0% in the test with HUNK; 3% with ICK; 17% in the test with IGF1R; 0% in the test with IKK-alpha; 0% in the test on IKK-beta. Moreover, the “%Inh” value amounted to 65% in the test with IKK-epsilon; 19% with INSRR; 8% with INSR; 83% in the test on IRAK1; 0% in the test with IRAK3; 84% with IRAK4. The results for the “%Inh” value (in the test on ITK; in [1]) were 12% and 0%, respectively.
